We go through 21 compounds from PubChem BioAssay (EPA / NIEHS).

In assay [1] the target is Aryl hydrocarbon receptor (Homo sapiens) (UniProt P35869). In words: ATG_Ahr_CIS: Attagene CIS-FACTORIAL HepG2 Assay for human Aryl Hydrocarbon Receptor (Ahr) (AID 2282930). To be noted: HepG2 AhR cis-factorial reporter transcription; actives raise or lower the signal. Put shortly:
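Following 24 h of chemical dosing, transfected HepG2 liver cells with cis-driven reporter units were lysed for RNA; reporter mRNA was quantified via RT-PCR and capillary electrophoresis, and responses fitted bidirectionally from DMSO.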

Assay [2] in a line: ATG_AP_1_CIS: Attagene CIS-FACTORIAL HepG2 Assay for human Activator Protein 1 (AP-1) (AID 2282931). To be noted: HepG2 Attagene cis-factorial AP-1 reporter mRNA; actives raise or lower the signal. Put shortly:
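HepG2 cells transiently transfected with cis-element-driven reporter transcription units, dosed for 24 hours. Reporter mRNA measured by RT-PCR, 6-FAM labelling, HpaI digestion and capillary electrophoresis. Bidirectional fitting against DMSO baseline.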

Assay [3] is described as follows: ATG_AP_2_CIS: Attagene CIS-FACTORIAL HepG2 Assay for human Activator Protein 2 (AP-2) (AID 2282932). Conditions: HepG2 AP-2 cis-reporter, Attagene transcription factor profiling; actives raise or lower the signal. Put shortly:
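Bidirectional curve fitting against DMSO was applied to reporter mRNA signals from HepG2 cells 24 h after dosing. Cis-promoter reporter units, transiently transfected, were read by RT-PCR plus capillary electrophoresis.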

Assay [4] can be described thus: ATG_BRE_CIS: Attagene CIS-FACTORIAL HepG2 Assay for human Bone Morphogenetic Protein (BMP) Response Element (BRE) (AID 2282933). To be noted: HepG2 BMP response element reporter, Attagene transcription factor profiling; actives raise or lower the signal. In outline:
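Fluorescence-labelled reporter cDNA fragments, separated by capillary electrophoresis, gave the signal for this component of a 52-readout multiplex. HepG2 cells were transfected, exposed to chemicals for 24 h, and compared with DMSO using bidirectional fitting.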

Assay [5] deals with Transcription factor E2F1 (Homo sapiens) (UniProt Q01094). Kind of assay: ATG_E2F_CIS: Attagene CIS-FACTORIAL HepG2 Assay for human E2F Transcription Factor 1 (AID 2282935). Conditions: HepG2 Attagene cis-reporter, E2F reporter RNA transcripts; actives raise or lower the signal. Put shortly: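 Multiplexed cis-reporter assay: HepG2, transient transfection, 24 h dosing, mRNA quantitation by labeled RT-PCR and CE.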

A short description of assay [6]: ATG_E_Box_CIS: Attagene CIS-FACTORIAL HepG2 Assay for human Enhancer Box (E-box) (AID 2282936). To be noted: HepG2 E-box cis-reporter transcription, actives raise or lower the signal. Put shortly:
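Multiplexed CIS reporter system in transiently transfected HepG2 cells measures native transcription factor activity. Reporter RNA after 24 h exposure is profiled by RT-PCR-capillary electrophoresis.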

Assay [7] can be described thus: ATG_M_61_CIS: Attagene CIS-FACTORIAL HepG2 Assay for M61 Transcription Factor (Internal Marker) (AID 2282937). Conditions: HepG2 Attagene CIS-FACTORIAL M61 internal marker reporter; actives raise or lower the signal. In outline:
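HepG2 cells transiently transfected with multiplexed cis-promoter reporter units reporting endogenous transcription factor activity, measured 24 h after dosing. Reporter mRNA quantified by RT-PCR and capillary electrophoresis; bidirectional fit against DMSO baseline.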

Assay [8] can be described thus: ATG_M_19_CIS: Attagene CIS-FACTORIAL HepG2 Assay for M19 Transcription Factor (Internal Marker) (AID 2282939). Conditions: HepG2 Attagene CIS-FACTORIAL M19 internal marker reporter; actives raise or lower the signal. Put shortly: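 HepG2, MRTU transient transfection, 24 h dosing. Total RNA → RT-PCR → 6-FAM primer extension → HpaI digest → CE fluorescence. Bidirectional curve fit, DMSO negative control.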

Assay [9] can be described thus: ATG_EGR_CIS: Attagene CIS-FACTORIAL HepG2 Assay for human Early Growth Response 1 (EGR1) (AID 2282938). Conditions: HepG2 Attagene CIS-FACTORIAL EGR reporter mRNA; actives raise or lower the signal. Put shortly:
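HepG2 cells transiently transfected with cis-element-driven multiplexed reporter units, dosed for 24 h. EGR1-element reporter mRNA quantified by RT-PCR, 6-FAM labelling, HpaI digestion and capillary electrophoresis; bidirectional fit versus DMSO.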

Assay [10] addresses Retinoic acid receptor alpha (Homo sapiens) (UniProt P10276). Kind of assay: ATG_DR5_RAR_CIS: Attagene CIS-FACTORIAL HepG2 Assay for human Retinoic Acid Receptor Alpha (RARE), DR5 submotif (AID 2282934). To be noted: HepG2 Attagene cis-factorial RARE DR5 reporter, mRNA; actives raise or lower the signal. In outline: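 Transfected HepG2 reporter cells are exposed to chemicals for 24 h. Then RNA is extracted and the DR5 element reporter transcript is measured by RT-PCR and capillary electrophoresis, with bidirectional curve fitting relative to DMSO.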

Active and inactive are the calls of the source. Rule for the calls: active = hit-call score of the fitted dose curve at least 0.9, where 1 is the maximum; inactive = score below 0.9.

Sequence of Aryl hydrocarbon receptor (Homo sapiens) (P35869 whole entry, looked up): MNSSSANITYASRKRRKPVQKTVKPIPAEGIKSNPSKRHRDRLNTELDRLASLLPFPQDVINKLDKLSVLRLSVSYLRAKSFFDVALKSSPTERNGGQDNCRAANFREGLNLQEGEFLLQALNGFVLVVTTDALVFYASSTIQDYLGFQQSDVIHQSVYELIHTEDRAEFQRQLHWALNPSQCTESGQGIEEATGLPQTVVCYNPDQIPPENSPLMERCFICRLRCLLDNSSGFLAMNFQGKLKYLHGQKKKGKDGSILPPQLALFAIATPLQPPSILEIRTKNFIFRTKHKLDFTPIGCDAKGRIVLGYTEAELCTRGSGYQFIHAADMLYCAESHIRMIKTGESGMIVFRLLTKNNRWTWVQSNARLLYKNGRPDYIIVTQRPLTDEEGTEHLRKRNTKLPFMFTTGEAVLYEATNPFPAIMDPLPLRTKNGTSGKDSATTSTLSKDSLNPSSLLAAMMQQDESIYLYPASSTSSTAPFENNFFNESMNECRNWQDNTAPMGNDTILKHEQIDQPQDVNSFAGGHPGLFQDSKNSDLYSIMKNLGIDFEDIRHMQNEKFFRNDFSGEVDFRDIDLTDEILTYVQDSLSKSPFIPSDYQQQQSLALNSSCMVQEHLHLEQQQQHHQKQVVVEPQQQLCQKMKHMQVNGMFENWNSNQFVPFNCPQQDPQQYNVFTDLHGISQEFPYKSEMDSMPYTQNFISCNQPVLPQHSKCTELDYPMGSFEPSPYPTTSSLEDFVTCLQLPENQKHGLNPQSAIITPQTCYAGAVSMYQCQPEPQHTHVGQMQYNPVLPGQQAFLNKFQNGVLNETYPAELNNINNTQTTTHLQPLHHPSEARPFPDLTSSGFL
Sequence of Retinoic acid receptor alpha (Homo sapiens) (P10276 whole entry, looked up): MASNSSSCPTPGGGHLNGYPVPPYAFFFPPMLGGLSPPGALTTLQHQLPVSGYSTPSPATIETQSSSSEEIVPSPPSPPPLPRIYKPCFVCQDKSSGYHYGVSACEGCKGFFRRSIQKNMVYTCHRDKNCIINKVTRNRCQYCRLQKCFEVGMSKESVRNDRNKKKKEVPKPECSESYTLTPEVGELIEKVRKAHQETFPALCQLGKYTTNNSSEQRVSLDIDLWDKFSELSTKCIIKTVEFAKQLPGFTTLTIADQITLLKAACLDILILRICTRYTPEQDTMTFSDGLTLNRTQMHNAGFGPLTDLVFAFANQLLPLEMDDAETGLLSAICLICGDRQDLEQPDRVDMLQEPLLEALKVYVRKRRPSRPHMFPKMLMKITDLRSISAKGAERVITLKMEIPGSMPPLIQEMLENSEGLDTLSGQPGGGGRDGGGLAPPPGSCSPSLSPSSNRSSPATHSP
Sequence of Transcription factor E2F1 (Homo sapiens) (Q01094 whole entry, looked up): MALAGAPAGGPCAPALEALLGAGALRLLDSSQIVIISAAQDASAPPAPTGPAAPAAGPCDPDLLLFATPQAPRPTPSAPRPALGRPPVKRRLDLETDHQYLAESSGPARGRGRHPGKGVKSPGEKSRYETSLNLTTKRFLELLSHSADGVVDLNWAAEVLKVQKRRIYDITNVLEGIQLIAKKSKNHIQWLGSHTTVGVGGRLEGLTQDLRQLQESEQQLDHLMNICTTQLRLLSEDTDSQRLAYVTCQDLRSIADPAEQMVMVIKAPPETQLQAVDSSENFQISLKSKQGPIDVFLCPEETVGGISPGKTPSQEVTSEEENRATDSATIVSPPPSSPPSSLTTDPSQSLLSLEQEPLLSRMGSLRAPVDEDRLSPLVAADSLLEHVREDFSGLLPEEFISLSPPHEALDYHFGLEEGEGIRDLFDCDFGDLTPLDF

For `[O-][Cl+2]([O-])O`, the result in [1], in assay [2], in [3], in assay [4], in assay [5] and in [6] was inactive. For the same compound, the compound was classed as inactive in assay [7] and in [8].

For the compound `ClCCBr`, the compound was classed as inactive in [1], in [2], in [3], in assay [4], in assay [5] and in assay [6]. For the same compound, the call in assay [7], in assay [9] and in assay [8] was inactive.

Take `ClCc1cccnc1`: the outcome in [1], in assay [2], in assay [3], in assay [4], in assay [5] and in assay [6] was inactive. Further, the result in assay [7] and in assay [8] was inactive.

Take `O=C(O)Cc1ccccc1`: the compound was called inactive in [1], in [2], in assay [3], in assay [4], in assay [5] and in assay [6]. In addition, the compound was classed as inactive in [7], in assay [9] and in [8].

As to `NNC(=S)NN`, the compound was classed as inactive in assay [1], in assay [2], in [3], in [4], in assay [5] and in assay [6]. For the same compound, the compound was classed as inactive in assay [7], in assay [9] and in assay [8].

With `COP(=S)(OC)Oc1cc(Cl)c(Cl)cc1Cl`, the AC50 in assay [1] is 11.3 µM (active); in [2], 41.8 µM (active); in assay [4], 64.5 µM (active). Further, the result in assay [3], in assay [5], in [6], in [7] and in assay [8] was inactive.

With `O=C(O)C(F)(F)C(F)(F)C(F)(F)C(F)(F)C(F)(F)C(F)(F)F`, the call in assay [1], in [2], in assay [4], in [10], in assay [5] and in assay [6] was inactive. For the same compound, the result in assay [7], in assay [9] and in [8] was inactive.

For the compound `Cl/C=C\C[N+]12CN3CN(CN(C3)C1)C2`, the call in assay [1], in [3], in assay [5], in [7], in [9] and in assay [8] was inactive. Further, the figures for the AC50 in assay [2], in assay [4] and in assay [6] were 181 µM (active), 19.8 µM (active) and 76.9 µM (active), respectively.

On to `CCSC(C)CC1CC(=O)C(C(CC)=NOC/C=C/Cl)=C(O)C1` (centres undefined), for which the concentration at half-maximal activity (AC50) in [1] is 28.4 µM (active). Besides, the outcome in [2], in assay [4], in assay [10], in assay [5], in assay [6] and in [7] was inactive. Besides, the call in assay [9] and in assay [8] was inactive.

Take `CCCCP(CCCC)CCCC`: the compound was classed as inactive in assay [1], in assay [2], in assay [3], in assay [4], in [5] and in [6]. The call in [7] and in [8] was inactive.

With `O=C1CCCN1`, the compound was classed as inactive in [1], in assay [2], in assay [3], in assay [4], in [5] and in [6]. The compound was classed as inactive in assay [7], in assay [9] and in assay [8].

As to `COc1cc2c(cc1OC)[C@@]13CCN4CC5=CCO[C@H]6CC(=O)N2[C@H]1[C@H]6[C@H]5C[C@H]43`, the result in assay [1], in assay [2], in assay [3], in [4], in [5] and in [6] was inactive. Moreover, the call in [7], in [9] and in [8] was inactive.

Regarding `Nc1cccc(Cl)c1`, the compound was classed as inactive in assay [1], in [2], in assay [3], in assay [4], in [5] and in assay [6]. Further, the outcome in assay [7], in assay [9] and in assay [8] was inactive.

Consider `CCN(CC)C(=O)Cl`, for which the compound was called inactive in assay [1], in assay [2], in [3], in [4], in assay [5] and in [6]. Besides, the compound was classed as inactive in assay [7], in [9] and in assay [8].

`C=CC(=O)OCCCCCC(C)C`: the compound was called inactive in assay [1], in assay [2], in assay [4], in [10], in [5] and in assay [6]. For the same compound, the compound was classed as inactive in [7] and in assay [8].

With `C[C@H]1CCCC(=O)CCC/C=C/c2cc(O)cc(O)c2C(=O)O1`, the values for the half-maximal activity concentration (AC50) in assay [1] and in assay [4] were 22.5 µM (active) and 64.5 µM (active), respectively. Besides, the compound was classed as inactive in [2], in assay [3], in assay [5], in assay [6], in [7] and in assay [8].

For `CCC[CH2][Sn]([Cl])([Cl])[Cl]`, the compound was called inactive in assay [1], in assay [2], in [3], in assay [4], in assay [5] and in assay [6]. The result in assay [7], in assay [9] and in assay [8] was inactive.

For the compound `CC(C)c1ccc(CO)cc1`, the call in assay [2], in assay [3], in [4], in assay [5], in assay [6] and in assay [7] was inactive. Moreover, the result in assay [9] and in [8] was inactive.

Consider `COP(=O)(OC)O/C(=C\Cl)c1cc(Cl)c(Cl)cc1Cl`, for which the call in assay [1], in assay [10], in [5], in assay [6], in assay [7] and in [8] was inactive. For the same compound, the results for the AC50 in assay [2] and in assay [4] were 62.4 µM (active) and 70.3 µM (active), respectively.

As for `O=C(c1ccccc1)C(Cl)Cl`, the compound was classed as inactive in [1], in [4], in assay [10], in assay [5], in assay [7] and in [8]. Further, the AC50 in assay [2] is 53.4 µM (active); in assay [6] it was 10.9 µM (active).

For the compound `C=CC(=O)N(C)C`, the compound was classed as inactive in assay [1], in assay [2], in assay [4], in assay [5], in [6] and in assay [7]. For the same compound, the compound was classed as inactive in assay [9] and in assay [8].
